Laboratory results taken from PubChem BioAssay AID624125 (The Scripps Research Institute Molecular Screening Center, 2012).
The campaign covered roughly 360,000 compounds. About 2,600 (0.72%) were called active.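 How the source made its calls: active means inhibition above its plate's cutoff, the mean inhibition of sample wells plus 3 SD (cut at about 27% in these data); inactive means the rest.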 For the sample, actives were picked, then their nearest neighbours and some compounds at random.

The compounds below were run against Muscarinic acetylcholine receptor M4 (Homo sapiens) (UniProt P08173) (assay: human M4 muscarinic receptor antagonists, primary screen, CHO cells, Fluo-8 calcium fluorescence (AID 624125;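 further: 0% = acetylcholine EC80 with DMSO and 100% = DMSO without agonist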)). Details: CHO-hM4 cells, ACh EC80, Fluo-8 calcium fluorescence; at 3 µM; hits give high values.
Sequence of Muscarinic acetylcholine receptor M4 (Homo sapiens) (P08173 whole entry, looked up): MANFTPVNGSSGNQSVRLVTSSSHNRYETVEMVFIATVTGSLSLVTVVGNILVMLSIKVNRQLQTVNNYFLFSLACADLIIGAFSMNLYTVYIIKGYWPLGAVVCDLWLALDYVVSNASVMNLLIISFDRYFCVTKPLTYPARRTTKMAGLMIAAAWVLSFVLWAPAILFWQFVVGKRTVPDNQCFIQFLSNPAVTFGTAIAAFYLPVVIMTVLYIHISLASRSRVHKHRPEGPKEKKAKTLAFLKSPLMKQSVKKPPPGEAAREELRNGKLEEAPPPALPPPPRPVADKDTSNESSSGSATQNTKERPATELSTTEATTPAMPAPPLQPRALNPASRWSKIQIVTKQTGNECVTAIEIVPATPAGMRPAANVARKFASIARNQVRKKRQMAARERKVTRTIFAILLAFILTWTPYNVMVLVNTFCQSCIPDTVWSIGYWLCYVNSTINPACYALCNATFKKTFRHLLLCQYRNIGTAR

Row | Compound | inhibition
1 | COc1cc(-n2c(=S)[nH]c3ccc(C)cc3c2=O)c(Cl)cc1Cl | 3.21% (inactive)
2 | CCCC[N+]1(C)C2CC(OC(=O)C(CO)c3ccccc3)CC1C1OC12 (stereo not given) | 90.4% (active)
3 | CC(C)c1c(CN(C)C(C)Cc2ccccc2)n(C)n(-c2ccccc2)c1=O (stereo not given) | 66.1% (active)
4 | N#Cc1ccc(Cn2cc(C(=O)c3ccco3)c3ccccc32)cc1 | 0.92% (inactive)
5 | CC(=O)N(C1=NCCCS1)c1ccccc1F | -8.11% (inactive)
6 | CCOP(=O)(OCC)C(NC(=O)c1ccc(OC)cc1)C(Cl)(Cl)Cl (stereo not given) | 3.05% (inactive)
7 | CCCC(C)n1[nH]c(=O)c2c1NC(=O)CSC2c1ccc(OC)c(OC)c1 (stereo not given) | -2% (inactive)
8 | CC1CCCCN1Cc1cccnc1 (stereo not given) | 3.46% (inactive)
9 | Cc1ccc(N(C)C(=O)Oc2cccc3ccc(C)nc23)cc1 | 5.04% (inactive)
10 | CC1(C)Cc2c(C#N)c(N3CCNCC3)nc(-c3ccco3)c2CS1 | 5.55% (inactive)
11 | Cc1ccc(-n2c(O)c(C=NCC3CCCO3)c(=O)[nH]c2=O)c(C)c1 (stereo not given) | -11% (inactive)
12 | CN1CCN(/N=C/c2c[nH]c3ccccc23)CC1 | -1.55% (inactive)
13 | CCc1nc2ccccc2c(=O)n1-c1cccc(OC)c1 | -8.12% (inactive)
14 | CCOP(=O)(OCC)C(NC(=O)c1ccc(C)cc1)C(Cl)(Cl)Cl (stereo not given) | 9.97% (inactive)
15 | CCOP(=O)(OCC)C(NC(=O)NC)C(N)=O (stereo not given) | 39% (active)
16 | COc1cccc(CN2CCCC(C(=O)c3ccccc3SC)C2)c1O (stereo not given) | -1.14% (inactive)
17 | CSCCC(c1nnnn1C(C)(C)C)N1CCC(n2c(=O)[nH]c3ccccc32)CC1 (stereo not given) | 5.14% (inactive)
18 | CC1CCCN1CCC(C(N)=O)(c1ccccc1)c1ccccc1 (stereo not given) | 99% (active)

Row | Compound | inhibition
19 | O=C(Cc1ccccc1)N1CCN(C2CCCCCC2)CC1 | 0.63% (inactive)
20 | CCOC(=O)C(O)(c1ccc(N)c(OC)c1)C(F)(F)F (stereo not given) | 1.32% (inactive)
21 | CC[N+]1(C)CCCC(OC(=O)C(O)(c2ccccc2)c2ccccc2)C1 (stereo not given) | 98.6% (active)
22 | N#CC1=C(N)Oc2c(c(=O)oc3ccccc23)C1c1ccccc1OC(=O)c1cccs1 (stereo not given) | 5.46% (inactive)
23 | CN(C)C(=O)Oc1cc(=O)n2c3c(cccc13)CCC2 | -4.4% (inactive)
24 | COC(=O)C(O)(c1ccc(NC(=O)c2ccco2)c(OC)c1)C(F)(F)F (stereo not given) | 1.51% (inactive)
25 | Nc1ccc(C(=O)N/N=C2/CN3CCC2CC3)cc1 | -0.14% (inactive)
26 | C[C@]12CCCCC1=CC(=O)C1C2CC[C@@]2(C)C1C[C@@H](F)[C@@H]2O (stereo not given in full) | -6.29% (inactive)
27 | O=c1[nH]c2ccccc2n1C1CCN(C(c2ccccc2)c2nnnn2Cc2ccccc2)CC1 (stereo not given) | 27.1% (active)
28 | O=[N+]([O-])c1cnc2ccc3ccccc3c2c1 | 9.35% (inactive)
29 | CCCCCCCCCCCCn1ccc(=N)cc1 | 71.3% (active)
30 | COc1ccc(N=Cc2c(O)n(C)c(=O)[nH]c2=O)cc1 | 1.06% (inactive)
31 | Cc1nn(Cc2ccccc2Cl)c(Cl)c1C(=O)OC(C(=O)NC(N)=O)C(C)C (stereo not given) | 1.94% (inactive)
32 | O=C(NCC(c1cccnc1)N1CCN(c2ccccc2)CC1)Oc1ccccc1 (stereo not given) | -1.68% (inactive)
33 | O=c1[nH]c2ccccc2n1C1CCN(C(c2ccnc3ccccc23)c2nnnn2Cc2ccccc2)CC1 (stereo not given) | 22.4% (inactive)
34 | CN(C)CCCN=Cc1c(O)n(Cc2ccco2)c(=O)[nH]c1=O | 2.03% (inactive)
35 | COC(=O)N(c1ccc(OC)cc1)P1(=S)OCCC(C)O1 (stereo not given) | 1.76% (inactive)
